# Test results published in publication PMC7862700, “An all-to-all approach to the identification of sequence-specific readers for epigenetic DNA modifications on cytosine”.
# What was measured:
# Assay in all cases: DAPPL (digital affinity profiling via proximity ligation, sequencing); 10 mM Tris-HCl pH 7.5, 50 mM NaCl, 1 mM DTT, 4% glycerol, room temperature, 30 min; GST-TFs on glutathione beads, 16-mer random dsDNA library, 0.1% formaldehyde crosslink after washing; high values mean tight binding
# [1] = biological target: T1, FEV (Homo sapiens, UniProt Q99581 1-238); details: protein: recombinant; tags: N-terminal GST; dsDNA, one strand shown
# T1 sequence: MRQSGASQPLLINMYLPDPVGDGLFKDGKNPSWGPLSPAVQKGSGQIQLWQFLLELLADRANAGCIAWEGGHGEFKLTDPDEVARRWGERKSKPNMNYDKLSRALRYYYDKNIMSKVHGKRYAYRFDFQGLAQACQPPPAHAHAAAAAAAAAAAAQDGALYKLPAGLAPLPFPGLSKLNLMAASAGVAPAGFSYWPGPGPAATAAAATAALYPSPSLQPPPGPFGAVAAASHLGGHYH
# Method in brief: (§1)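 Human transcription factors were made in yeast as GST fusions, captured on glutathione beads and barcoded with DNA. With a tag-only sample included, the pool was incubated with 200 nmole of a random double-stranded 16-mer DNA library in Tris/NaCl/DTT/glycerol buffer at room temperature for 30 min, then crosslinked with 0.1% formaldehyde after washing, ligated by proximity, amplified and sequenced. For binding signal, each hexamer's read frequency for a factor is divided by its frequency for the tag-only sample.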
# [2] = biological target: ETV5 (Homo sapiens, UniProt P41161 1-510); details: protein: recombinant; tags: N-terminal GST; dsDNA, one strand shown
# Method in brief: as §1
# [3] = biological target: HSF1 (Homo sapiens, UniProt Q00613 1-529); details: protein: recombinant; tags: N-terminal GST; chain copies: 3; dsDNA, one strand shown
# Method in brief: as §1
# [4] = biological target: T2, SPIC (Homo sapiens, UniProt Q8N5J4 1-248); details: protein: recombinant; tags: N-terminal GST; dsDNA, one strand shown
# T2 sequence: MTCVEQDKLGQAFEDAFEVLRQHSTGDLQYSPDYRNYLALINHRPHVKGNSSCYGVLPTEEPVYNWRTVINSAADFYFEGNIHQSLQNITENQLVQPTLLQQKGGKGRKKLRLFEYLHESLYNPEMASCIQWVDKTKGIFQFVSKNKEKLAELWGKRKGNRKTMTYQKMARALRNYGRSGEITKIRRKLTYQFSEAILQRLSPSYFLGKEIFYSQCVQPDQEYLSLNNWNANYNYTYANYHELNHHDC
# Method in brief: as §1
# [5] = biological target: ELF4 (Homo sapiens, UniProt Q99607 1-663); details: protein: recombinant; tags: N-terminal GST; dsDNA, one strand shown
# Method in brief: as §1
# [6] = biological target: T3, ELK4 (Homo sapiens, UniProt P28324-2 1-405); details: protein: recombinant; tags: N-terminal GST; dsDNA, one strand shown
# T3 sequence: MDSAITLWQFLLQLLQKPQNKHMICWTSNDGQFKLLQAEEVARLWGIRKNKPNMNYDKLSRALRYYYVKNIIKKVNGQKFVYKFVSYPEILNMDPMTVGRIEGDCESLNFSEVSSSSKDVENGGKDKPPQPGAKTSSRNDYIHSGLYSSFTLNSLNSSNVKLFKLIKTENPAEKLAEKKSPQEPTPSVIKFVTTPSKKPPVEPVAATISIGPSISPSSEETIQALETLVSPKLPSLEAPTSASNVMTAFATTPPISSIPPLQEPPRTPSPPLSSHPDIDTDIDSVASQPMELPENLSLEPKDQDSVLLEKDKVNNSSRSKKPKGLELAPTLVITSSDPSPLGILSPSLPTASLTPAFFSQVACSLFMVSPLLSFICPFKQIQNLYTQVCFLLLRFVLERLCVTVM
# Method in brief: as §1
# [7] = biological target: T4, ETV2 (Homo sapiens, UniProt O00321 1-342); details: protein: recombinant; tags: N-terminal GST; dsDNA, one strand shown
# T4 sequence: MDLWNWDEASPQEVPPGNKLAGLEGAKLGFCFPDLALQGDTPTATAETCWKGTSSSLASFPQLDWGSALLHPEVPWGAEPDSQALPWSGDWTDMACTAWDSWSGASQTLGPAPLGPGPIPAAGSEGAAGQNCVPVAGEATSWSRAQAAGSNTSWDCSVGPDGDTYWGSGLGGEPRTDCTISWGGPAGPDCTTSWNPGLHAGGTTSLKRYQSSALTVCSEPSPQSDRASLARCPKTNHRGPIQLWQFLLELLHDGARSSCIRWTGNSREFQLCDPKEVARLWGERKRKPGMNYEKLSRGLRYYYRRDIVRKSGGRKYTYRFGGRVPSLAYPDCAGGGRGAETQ
# Method in brief: as §1
# [8] = biological target: T5, ELF3 (Homo sapiens, UniProt P78545 1-371); details: protein: recombinant; tags: N-terminal GST; dsDNA, one strand shown
# T5 sequence: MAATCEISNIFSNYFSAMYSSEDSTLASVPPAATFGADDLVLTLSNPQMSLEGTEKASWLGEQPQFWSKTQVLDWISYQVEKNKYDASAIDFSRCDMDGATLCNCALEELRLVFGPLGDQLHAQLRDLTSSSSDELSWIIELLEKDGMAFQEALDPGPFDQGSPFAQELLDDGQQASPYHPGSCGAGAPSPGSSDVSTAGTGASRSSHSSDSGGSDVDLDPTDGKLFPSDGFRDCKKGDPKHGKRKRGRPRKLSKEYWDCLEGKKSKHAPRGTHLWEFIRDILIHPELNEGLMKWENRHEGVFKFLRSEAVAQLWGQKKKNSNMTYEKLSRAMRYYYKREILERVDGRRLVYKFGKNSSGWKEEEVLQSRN
# Method in brief: as §1
# [9] = biological target: CRX (Homo sapiens, UniProt O43186 1-299); details: protein: recombinant; tags: N-terminal GST; dsDNA, one strand shown
# Method in brief: as §1
# [10] = biological target: ETV1 (Homo sapiens, UniProt P50549 1-477); details: protein: recombinant; tags: N-terminal GST; dsDNA, one strand shown
# Method in brief: as §1
# [11] = biological target: T6, ERF (Homo sapiens, UniProt P50548 1-548); details: protein: recombinant; tags: N-terminal GST; dsDNA, one strand shown
# T6 sequence: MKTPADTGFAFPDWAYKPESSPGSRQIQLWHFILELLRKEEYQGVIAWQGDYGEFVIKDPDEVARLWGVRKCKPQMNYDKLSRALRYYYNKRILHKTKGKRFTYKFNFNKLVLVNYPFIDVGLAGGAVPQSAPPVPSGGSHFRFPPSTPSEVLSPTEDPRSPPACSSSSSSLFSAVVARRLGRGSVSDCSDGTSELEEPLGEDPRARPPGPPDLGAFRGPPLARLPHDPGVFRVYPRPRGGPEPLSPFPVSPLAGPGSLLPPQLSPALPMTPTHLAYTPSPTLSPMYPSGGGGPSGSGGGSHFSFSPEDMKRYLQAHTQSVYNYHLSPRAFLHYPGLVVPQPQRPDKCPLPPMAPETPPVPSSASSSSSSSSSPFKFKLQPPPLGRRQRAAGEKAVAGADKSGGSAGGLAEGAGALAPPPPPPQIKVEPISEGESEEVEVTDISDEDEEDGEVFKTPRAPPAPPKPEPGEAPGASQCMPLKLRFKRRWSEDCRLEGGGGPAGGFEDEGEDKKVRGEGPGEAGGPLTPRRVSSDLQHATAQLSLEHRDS
# Method in brief: as §1
# [12] = biological target: T7, ETV3L (Homo sapiens, UniProt Q6ZN32 1-361); details: protein: recombinant; tags: N-terminal GST; dsDNA, one strand shown
# T7 sequence: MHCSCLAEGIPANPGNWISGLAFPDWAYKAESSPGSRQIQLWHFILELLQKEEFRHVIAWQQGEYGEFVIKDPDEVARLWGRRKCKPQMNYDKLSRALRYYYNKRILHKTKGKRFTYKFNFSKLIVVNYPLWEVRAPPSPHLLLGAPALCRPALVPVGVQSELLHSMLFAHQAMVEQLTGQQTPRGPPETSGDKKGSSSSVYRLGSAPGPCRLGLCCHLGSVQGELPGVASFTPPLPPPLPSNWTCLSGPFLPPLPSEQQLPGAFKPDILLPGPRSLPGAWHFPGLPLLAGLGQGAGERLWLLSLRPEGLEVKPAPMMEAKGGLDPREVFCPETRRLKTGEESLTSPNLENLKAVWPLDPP
# Method in brief: as §1
# [13] = biological target: T8, ETS2 (Homo sapiens, UniProt P15036 1-469); details: protein: recombinant; tags: N-terminal GST; dsDNA, one strand shown
# T8 sequence: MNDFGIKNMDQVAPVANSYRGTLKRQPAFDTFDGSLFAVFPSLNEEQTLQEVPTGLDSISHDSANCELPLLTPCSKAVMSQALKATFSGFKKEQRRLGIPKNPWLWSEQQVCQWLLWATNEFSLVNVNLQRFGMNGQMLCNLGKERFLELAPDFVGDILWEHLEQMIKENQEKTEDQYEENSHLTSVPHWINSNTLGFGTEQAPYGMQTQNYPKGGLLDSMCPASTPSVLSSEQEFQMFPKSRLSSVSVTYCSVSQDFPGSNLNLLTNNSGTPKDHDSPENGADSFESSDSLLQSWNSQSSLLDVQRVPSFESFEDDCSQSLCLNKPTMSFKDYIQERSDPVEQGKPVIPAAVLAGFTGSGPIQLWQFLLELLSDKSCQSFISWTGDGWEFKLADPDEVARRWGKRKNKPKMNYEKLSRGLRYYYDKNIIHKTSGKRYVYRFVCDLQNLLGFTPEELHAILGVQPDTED
# Method in brief: as §1
# [14] = biological target: T9, SPDEF (Homo sapiens, UniProt O95238 1-335); details: protein: recombinant; tags: N-terminal GST; dsDNA, one strand shown
# T9 sequence: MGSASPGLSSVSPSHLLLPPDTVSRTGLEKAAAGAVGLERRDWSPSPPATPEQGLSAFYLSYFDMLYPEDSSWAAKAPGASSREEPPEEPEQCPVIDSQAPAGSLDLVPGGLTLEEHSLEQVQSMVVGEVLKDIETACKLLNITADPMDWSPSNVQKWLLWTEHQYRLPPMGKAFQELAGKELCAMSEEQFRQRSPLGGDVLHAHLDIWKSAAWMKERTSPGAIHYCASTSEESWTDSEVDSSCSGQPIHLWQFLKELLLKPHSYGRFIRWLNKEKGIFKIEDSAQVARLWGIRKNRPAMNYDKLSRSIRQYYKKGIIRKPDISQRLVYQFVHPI
# Method in brief: as §1
# [15] = biological target: T10, ETV7 (Homo sapiens, UniProt Q9Y603 1-341); details: protein: recombinant; tags: N-terminal GST; dsDNA, one strand shown
# T10 sequence: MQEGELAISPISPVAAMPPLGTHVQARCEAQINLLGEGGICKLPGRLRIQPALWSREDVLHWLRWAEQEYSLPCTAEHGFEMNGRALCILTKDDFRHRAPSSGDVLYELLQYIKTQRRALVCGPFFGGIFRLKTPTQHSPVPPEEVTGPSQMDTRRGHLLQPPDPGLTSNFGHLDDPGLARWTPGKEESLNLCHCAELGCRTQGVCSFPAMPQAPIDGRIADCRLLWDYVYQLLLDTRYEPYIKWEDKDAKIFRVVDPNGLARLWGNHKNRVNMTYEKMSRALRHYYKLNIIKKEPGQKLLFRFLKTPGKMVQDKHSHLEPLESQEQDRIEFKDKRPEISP
# Method in brief: as §1
# [16] = biological target: T11, ELF5 (Homo sapiens, UniProt Q9UKW6-2 1-255); details: protein: recombinant; tags: N-terminal GST; dsDNA, one strand shown
# T11 sequence: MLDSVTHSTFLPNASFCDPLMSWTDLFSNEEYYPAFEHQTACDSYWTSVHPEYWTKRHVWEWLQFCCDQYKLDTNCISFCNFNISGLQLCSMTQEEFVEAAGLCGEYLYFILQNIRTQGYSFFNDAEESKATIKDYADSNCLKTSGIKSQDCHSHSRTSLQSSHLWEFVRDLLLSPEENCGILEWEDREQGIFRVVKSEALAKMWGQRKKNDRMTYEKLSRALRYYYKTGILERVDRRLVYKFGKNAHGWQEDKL
# Method in brief: as §1
# [17] = biological target: T12, ETV3 (Homo sapiens, UniProt P41162-2 1-143); details: protein: recombinant; tags: N-terminal GST; dsDNA, one strand shown
# T12 sequence: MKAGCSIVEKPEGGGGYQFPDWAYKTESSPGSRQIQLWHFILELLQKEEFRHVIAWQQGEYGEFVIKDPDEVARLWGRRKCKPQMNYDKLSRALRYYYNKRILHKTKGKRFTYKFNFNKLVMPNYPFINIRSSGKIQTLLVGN
# Method in brief: as §1
# [18] = biological target: ETV6 (Homo sapiens, UniProt P41212 1-452); details: protein: recombinant; tags: N-terminal GST; dsDNA, one strand shown
# Method in brief: as §1
# Sequence of CRX (O43186 whole entry): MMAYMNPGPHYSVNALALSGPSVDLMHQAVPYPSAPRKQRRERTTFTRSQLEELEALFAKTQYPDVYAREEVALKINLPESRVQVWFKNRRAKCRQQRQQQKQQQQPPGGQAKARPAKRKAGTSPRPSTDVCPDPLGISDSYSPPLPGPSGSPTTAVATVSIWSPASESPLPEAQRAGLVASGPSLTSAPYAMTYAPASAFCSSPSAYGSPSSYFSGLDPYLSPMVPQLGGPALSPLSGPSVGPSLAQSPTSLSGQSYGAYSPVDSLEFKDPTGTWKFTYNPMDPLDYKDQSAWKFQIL
# Sequence of HSF1 (Q00613 whole entry): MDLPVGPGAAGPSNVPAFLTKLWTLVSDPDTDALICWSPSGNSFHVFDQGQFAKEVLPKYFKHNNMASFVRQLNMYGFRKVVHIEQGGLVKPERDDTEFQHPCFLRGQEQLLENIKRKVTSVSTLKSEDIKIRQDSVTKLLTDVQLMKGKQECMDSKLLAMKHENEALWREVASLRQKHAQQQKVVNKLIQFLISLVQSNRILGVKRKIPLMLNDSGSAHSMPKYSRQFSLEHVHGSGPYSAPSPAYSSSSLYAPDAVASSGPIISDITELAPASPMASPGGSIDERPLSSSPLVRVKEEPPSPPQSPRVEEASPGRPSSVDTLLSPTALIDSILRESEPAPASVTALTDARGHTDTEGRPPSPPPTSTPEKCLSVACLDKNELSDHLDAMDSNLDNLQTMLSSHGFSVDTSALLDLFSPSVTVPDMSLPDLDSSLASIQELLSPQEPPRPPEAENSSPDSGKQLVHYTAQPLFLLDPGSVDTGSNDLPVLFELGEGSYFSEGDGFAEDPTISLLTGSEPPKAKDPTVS
# Sequence of ETV1 (P50549 whole entry): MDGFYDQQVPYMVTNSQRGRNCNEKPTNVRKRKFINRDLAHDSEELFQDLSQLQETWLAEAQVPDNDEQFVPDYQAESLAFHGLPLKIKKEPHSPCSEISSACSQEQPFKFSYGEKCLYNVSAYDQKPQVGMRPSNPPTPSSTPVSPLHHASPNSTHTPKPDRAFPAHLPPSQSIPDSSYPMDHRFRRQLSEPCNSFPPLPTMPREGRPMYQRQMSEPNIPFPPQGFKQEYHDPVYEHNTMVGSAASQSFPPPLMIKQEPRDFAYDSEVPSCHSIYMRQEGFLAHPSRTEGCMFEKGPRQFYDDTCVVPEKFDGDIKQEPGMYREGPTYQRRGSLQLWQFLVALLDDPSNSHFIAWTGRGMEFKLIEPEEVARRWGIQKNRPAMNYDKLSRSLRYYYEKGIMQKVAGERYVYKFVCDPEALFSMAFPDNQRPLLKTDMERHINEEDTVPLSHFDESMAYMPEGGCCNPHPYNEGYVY
# Sequence of ETV5 (P41161 whole entry): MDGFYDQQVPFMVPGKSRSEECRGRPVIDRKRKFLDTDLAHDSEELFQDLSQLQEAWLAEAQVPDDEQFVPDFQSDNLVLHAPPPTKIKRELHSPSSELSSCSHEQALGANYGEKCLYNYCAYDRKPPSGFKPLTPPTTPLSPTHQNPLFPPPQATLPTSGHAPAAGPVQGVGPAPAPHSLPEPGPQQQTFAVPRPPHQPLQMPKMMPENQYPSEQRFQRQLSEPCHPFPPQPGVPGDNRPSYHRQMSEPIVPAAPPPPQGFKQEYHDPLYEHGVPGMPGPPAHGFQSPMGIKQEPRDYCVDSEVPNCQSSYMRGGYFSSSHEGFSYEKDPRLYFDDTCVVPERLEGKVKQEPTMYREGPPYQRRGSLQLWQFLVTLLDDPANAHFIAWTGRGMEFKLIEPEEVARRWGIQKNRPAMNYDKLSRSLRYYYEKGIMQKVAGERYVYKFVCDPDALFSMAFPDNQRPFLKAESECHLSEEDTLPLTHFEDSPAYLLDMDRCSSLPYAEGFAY
# Sequence of ELF4 (Q99607 whole entry): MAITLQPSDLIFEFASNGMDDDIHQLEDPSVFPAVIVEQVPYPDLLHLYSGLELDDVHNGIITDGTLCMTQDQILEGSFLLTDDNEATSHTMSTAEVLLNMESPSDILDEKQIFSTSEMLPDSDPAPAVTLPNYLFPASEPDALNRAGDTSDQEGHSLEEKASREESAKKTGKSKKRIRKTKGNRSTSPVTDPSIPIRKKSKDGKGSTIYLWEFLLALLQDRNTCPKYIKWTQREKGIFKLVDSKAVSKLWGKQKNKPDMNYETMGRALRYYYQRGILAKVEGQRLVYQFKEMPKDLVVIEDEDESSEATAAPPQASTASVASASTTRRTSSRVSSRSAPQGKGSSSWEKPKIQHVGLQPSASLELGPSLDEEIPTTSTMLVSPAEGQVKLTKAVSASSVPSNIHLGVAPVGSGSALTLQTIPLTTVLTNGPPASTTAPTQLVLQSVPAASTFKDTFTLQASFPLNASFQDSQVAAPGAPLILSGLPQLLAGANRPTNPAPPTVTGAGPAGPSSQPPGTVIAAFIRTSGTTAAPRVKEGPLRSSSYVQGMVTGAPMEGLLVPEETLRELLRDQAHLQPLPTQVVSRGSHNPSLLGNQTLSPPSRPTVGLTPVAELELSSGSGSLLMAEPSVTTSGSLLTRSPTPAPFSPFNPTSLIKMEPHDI
# Sequence of ETV6 (P41212 whole entry): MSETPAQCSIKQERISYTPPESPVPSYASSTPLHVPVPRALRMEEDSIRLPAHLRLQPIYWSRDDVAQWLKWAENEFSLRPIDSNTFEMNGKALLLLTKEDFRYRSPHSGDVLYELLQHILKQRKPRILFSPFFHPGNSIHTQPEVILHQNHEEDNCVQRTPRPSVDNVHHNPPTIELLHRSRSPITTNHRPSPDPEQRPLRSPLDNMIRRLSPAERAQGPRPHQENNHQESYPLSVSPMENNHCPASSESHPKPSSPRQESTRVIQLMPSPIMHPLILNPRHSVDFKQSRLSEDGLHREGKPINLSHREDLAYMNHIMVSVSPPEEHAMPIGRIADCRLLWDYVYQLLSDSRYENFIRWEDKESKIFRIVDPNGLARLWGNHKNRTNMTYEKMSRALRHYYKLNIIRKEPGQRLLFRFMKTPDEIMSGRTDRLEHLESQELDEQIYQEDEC
sequence,measurement,setting,value
TACACC,binding signal,[1],"1.2 fold enrichment (6-mer frequency, TF over GST control)"
same,binding signal,[2],"1.15 fold enrichment (6-mer frequency, TF over GST control)"
same,binding signal,[3],"1.03 fold enrichment (6-mer frequency, TF over GST control)"
same,binding signal,[4],"1.3 fold enrichment (6-mer frequency, TF over GST control)"
same,binding signal,[5],"1.22 fold enrichment (6-mer frequency, TF over GST control)"
same,binding signal,[6],"1.16 fold enrichment (6-mer frequency, TF over GST control)"
same,binding signal,[7],"1.19 fold enrichment (6-mer frequency, TF over GST control)"
same,binding signal,[8],"1.11 fold enrichment (6-mer frequency, TF over GST control)"
same,binding signal,[9],"1.06 fold enrichment (6-mer frequency, TF over GST control)"
same,binding signal,[10],"1.25 fold enrichment (6-mer frequency, TF over GST control)"
same,binding signal,[11],"1.21 fold enrichment (6-mer frequency, TF over GST control)"
same,binding signal,[12],"1.17 fold enrichment (6-mer frequency, TF over GST control)"
same,binding signal,[13],"1.1 fold enrichment (6-mer frequency, TF over GST control)"
same,binding signal,[14],"1.24 fold enrichment (6-mer frequency, TF over GST control)"
same,binding signal,[15],"1.13 fold enrichment (6-mer frequency, TF over GST control)"
same,binding signal,[16],"1.18 fold enrichment (6-mer frequency, TF over GST control)"
same,binding signal,[17],"1.18 fold enrichment (6-mer frequency, TF over GST control)"
same,binding signal,[18],"1.15 fold enrichment (6-mer frequency, TF over GST control)"
